From PubChem BioAssay AID925 (National Center for Advancing Translational Sciences (NCATS), 2007)
“And” between values parts separate entries of the source, which are not always exact repeats. Equal entries are not always repeated. The campaign covered roughly 65,000 compounds. About 40 (0.06%) were called active. The call rests on the fitted dose curve; in most records, active means well fitted activation curve with a large enough effect; inconclusive means small, poorly fitted or top-dose-only effect; inactive means flat fitted curve, though single readings scatter. Only a selection was taken, and actives are over-represented in it overall.

Experiment: qHTS Assay for Modulators of Hemoglobin Beta Chain Splicing; further: 0% is about no effect
Conditions: HBB splicing reporter cell assay, EGFP reporter with mutant IVS2-654 intron; Potency: activation; series mostly up to 46.1 µM; activation: at the top concentration
Text: NIH Chemical Genomics Center [NCGC]
NIH Molecular Libraries Screening Centers Network [MLSCN]
PI Name: Dr. Ryszard Kole
Modulation of Alternative Splicing as Therapy
Abnormal splicing is associated with a number of diseases, including cancer and genetic diseases such as cystic fibrosis, muscular dystrophy and beta-thalassemia. Alteration of disease associated splicing patterns provides a promising target for treatment. […] Mutations in the second intron of the beta-globin gene at positions are clinically relevant and cause mis-splicing which results in an out of frame gene product.
EGFP-654 and 705 HeLa Cells as screen system.
HeLa cell lines were stably transfected with a construct in which the EGFP (enhanced green fluorescent protein) cDNA was interrupted by the second intron of the beta-globin gene (IVS2-654). The ISV2 intron contains mutations which cause mis-splicing of EGFP and premature termination of EGFP which results in a nonfluorescent protein product. […] Expression of the transgene was driven by the CMV promoter. We concluded that a low molecular weight compound, which restored correct splicing of intron 2 would also generate functional EGFP protein, resulting in a fluorescent signal. Thus, the HeLa cells that express the EGFP-654 construct can be used for high throughput screening of a chemical library.
NCGC Assay Protocol Summary:
High Throughput Screening. Freshly thawed HeLa EGFP-654 cells were seeded in 5 ul of optimem media (Invitrogen) containing 2 % fetal calf serum (Hyclone) and 1x penicillin/streptomycin (Invitrogen) at a concentration of 500 cells per well in 1536-well plates. Cells were incubated overnight at 37C in 5% CO2. The next day, cells were treated with DMSO, 500 nM antisense ISV2 654 PNA control oligo, or library compound and allowed to grow at 37C in 5% CO2 for 2 days. The PNA oligo blocked the mutation site in the intron and allowed proper (wild type) splicing to occur, resulting in full length EGFP expression and also allowed for optimization of the assay parameters. Plates were read in the Acumen Explorer (TTP Labtech) using 488 nm laser excitation and 500-520 nm emission PMT filter in a 1 x […] capture mode. Fluorescnet Fluorescent objects ranging in size from […] were measured and the total peak GFP intensity for each well was used for data analysis.
Keywords: Thalassemia, beta-thalassemia, beta-globin, EGFP, ISV2 654, ISV2 705, SSO, PNA, antisense, splicing, MLSMR, MLSCN, NIH Roadmap, qHTS, NCGC

activation, inactive:
COC(=O)[C@@]1(Cc2ccc(F)cc2)[C@H]2c3cc(C(=O)N(C)C)n(CCc4c[nH]c5ccc(OC)cc45)c3C[C@H]2CN1C(=O)c1ccccc1 0.012%
CC(C)=CCC/C(C)=C/CO/N=C1/C[C@@H](O)[C@@H](O)[C@@H]2[C@@H]3C(=O)N(C(C)(C)C)C(=O)[C@H]3CC[C@H]12 -1.71% [at 9.22 µM, normalised to 500 nM splice-correcting PNA]
O=C(O)[C@@H]1[C@@H](C(=O)O)[C@]23C[C@@]2(C(=O)O)[C@]2(C(=O)O)CCC3=C3CCCC312 0.251% [at 9.22 µM, normalised to 500 nM splice-correcting PNA]
CCCn1c(C)nc2c(NCCCCN(CC)CC)nc(C)nc21 -0.385%
CCOc1ccc(N=NS(=O)(=O)O)cc1 3.52% [at 9.22 µM, normalised to 500 nM splice-correcting PNA]
CC[C@@H]1Cc2cc(O)ccc2C2=C1c1ccc(O)cc1C[C@H]2CC 0.516%
CC(C)CC1(C(=O)NCc2ccccn2)C=CCN1C(=O)c1ccccc1 (centres undefined) -0.315%
O=S(=O)(c1ccccc1)N1CCC2(CC1)CN(Cc1nccs1)C2 1.28%
Cc1cc(C)cc(N)c1 -0.0718%
CC(C)[C@@H](CC(=O)N[C@@H]1CCNC[C@H]1C(=O)N[C@H](CC(=O)N[C@@H](CCC(=O)O)CC(=O)O)Cc1ccccc1)NC(=O)C[C@H](CO)NC(=O)[C@@H]1CNCC[C@H]1N
COc1cccc(Cn2c(=O)c(CCc3ccccc3)nc3cnc(N(C)C)nc32)c1 1.77%
CN(C)C(=O)c1ccc(-c2cncnc2Nc2ccccc2)cc1 -0.328%
COC(=O)[C@@]1(Cc2ccccc2)[C@H]2c3cc(C(=O)N4CCCC4)n(Cc4ccc(C)o4)c3C[C@H]2CN1C(=O)c1ccccc1 0.0086%
CC(C)(O/N=C(\C(=O)N[C@@H]1C(=O)N2C(C(=O)[O-])=C(C[n+]3ccccc3)CS[C@@H]12)c1csc(N)n1)C(=O)O -0.237% [at 20.6 µM, normalised to 500 nM splice-correcting PNA]
CN(C)C(=O)/N=N\C(=O)N(C)C 0.247%
Cn1c(=O)n2n(c1=O)[C@H]1[C@H](O)[C@H]3O[C@H]3C(=O)[C@H]1CC2 0.301% [at 9.22 µM, normalised to 500 nM splice-correcting PNA]
O=C(O)c1ccc(C(=O)O)c2c(C(=O)O)ccc(C(=O)O)c12 -1.01% [at 9.22 µM, normalised to 500 nM splice-correcting PNA]
CN(C)CCCn1c2ccccc2c2cnccc21 4.04% [at 9.22 µM, normalised to 500 nM splice-correcting PNA]
Cc1cccc(Br)c1 1.71%
c1ccc2c(c1)-c1ccccc1C2N1CC2CCC(CC2)C1 3.26% [at 9.22 µM, normalised to 500 nM splice-correcting PNA]
CO[C@H]1COC(=O)[C@@H](C)NC(=O)C/C=C\[C@@H](C)[C@H](OC)COC(=O)C/C=C\[C@@H]1C 0.0576% [at 9.22 µM, normalised to 500 nM splice-correcting PNA]
COc1ccc(NC(=O)N2CC3(CCN(C(C)=O)CC3)C2)cc1 1.24%
Nc1ccccc1N 1.59%
CO[C@@H]1COC(=O)[C@H](Cc2ccccc2)NC(=O)C/C=C\[C@@H](C)[C@H](OC)COC(=O)[C@@H](C)NC(=O)C/C=C\[C@H]1C 1.42% [at 9.22 µM, normalised to 500 nM splice-correcting PNA] and 0.127% [at 9.22 µM, normalised to 500 nM splice-correcting PNA]
COc1ccc(CNc2ncncc2-c2ccccc2OC)c(OC)c1 -2.4%
CN1CCN(c2ncncc2-c2ccc(C(=O)N(C)C)cc2)CC1
COc1ccc(C(=O)N/N=C2/C(=O)c3c(C)cc(C)cc3CC2(C)C)cc1 3.55% [at 9.22 µM, normalised to 500 nM splice-correcting PNA]
COC(=O)C1(Cc2ccccc2)C=C2C(=C(C)C(=O)C2C)CN1 (centres undefined) -0.49%
COC(=O)N1CCC2(CCCN(c3ccncc3)C2)CC1 -1.2%
C/C(CCN1CCc2nc(-c3ccccc3)c(-c3ccccc3)cc2C1)=N\O[C@@H](C)c1cn([C@@H]2COC[C@@H]2O)nn1 -1.08% [at 9.22 µM, normalised to 500 nM splice-correcting PNA]
COC(=O)[C@@]1(Cc2ccc(OC)cc2)[C@H]2c3cc(C(=O)N4CCCC4)n(Cc4ccc(C(F)(F)F)nc4)c3C[C@H]2CN1C(=O)c1ccccc1 0.0479%
CC(C)C[C@@H](CC(=O)N[C@@H](CCC(=O)O)CC(=O)O)NC(=O)[C@@H]1CCCC[C@H]1NC(=O)C[C@@H](NC(=O)C[C@H](CO)NC(=O)[C@@H]1CCCC[C@H]1N)C(C)C 3.3%
O=C1[C@H]2[C@H]3[C@H](O)[C@H](O)C/C(=N/OCc4ccccc4)[C@H]3CC[C@@H]2C(=O)N1Cc1ccccc1 0.171% [at 9.22 µM, normalised to 500 nM splice-correcting PNA]
O=S(=O)(O)c1ccc(O)c2ncccc12.O=S(=O)(O)c1ccc(O)c2ncccc12.[Zn] 0.245% [at 9.22 µM, normalised to 500 nM splice-correcting PNA]
Clc1ccc(C(c2ccc(Cl)cc2)n2cc[n+](C[C@@H](OCc3ccc(Cl)cc3Cl)c3ccc(Cl)cc3Cl)c2)cc1 -0.247%
O=C(c1ccc([N+](=O)[O-])cc1)[C@@H](Br)[C@@H](Br)c1ccnc2ccccc12 0.675% [at 9.22 µM, normalised to 500 nM splice-correcting PNA]
COc1ccc(-c2nc3cnc(OC)nc3n(Cc3ccc(F)cc3)c2=O)cc1 -0.0985%
CC(C)CN1CCc2nc(-c3ccccc3)c3c(c2C1)COC(C)C3 (centres undefined) 2% [at 9.22 µM, normalised to 500 nM splice-correcting PNA]
CC[N+](C)(CC)CCC[n+]1c(-c2ccccc2)c2cc(N)ccc2c2ccc(N)cc21 -0.429% [at 20.6 µM, normalised to 500 nM splice-correcting PNA]
